Screening results: PubChem BioAssay, National Center for Advancing Translational Sciences (NCATS)
CHX counter: counter-screen hit for Shiga toxin inhibitors, cycloheximide; cell reporter, cycloheximide protein synthesis inhibition counterscreen; max response, %; 12% of 300,000 active; AID 2314; in the data active means max response mostly above about 13%, no sharp cut-off; inactive means mostly below about 14%; further: read at 38.3 µM for the half of the compounds with a filed dose; 0% is about no effect
VACV mCherry inh: inhibitors of vaccinia virus infection (mCherry reporter signal) | Vaccinia virus mCherry reporter infection, fluorescence | Potency, µM (doses to about 36.5 µM), for inactives: top-dose activity change, negative = inhibition, most hits filed as inhibitors | 0.63% of 310,000 active; calls by dose curve; tested in A549 cells; further: potency means the concentration at half of the fitted maximal effect; on the % scale 0 is the no-effect control and ±100 the full control effect; nearly all actives have a fitted effect of over 35% in size
Shiga inhibitor: Shiga toxin inhibition; Vero cells, Shiga toxin protein synthesis inhibition reporter; inhibition, % at 38.7 µM; 9.2% of 290,000 active; AID 2315; in the data active means inhibition mostly above about 28%, no sharp cut-off; inactive means mostly below about 43%; further: 0% is about no effect
Marburg entry inh: inhibitors of Marburg virus binding or cell entry; Marburg virus pseudotyped entry inhibition, cell reporter; Potency, µM (titrated, usually from 37.8 µM), for inactives: at the top dose activity change, negative = inhibition, most hits filed as inhibitors; 1.8% of 300,000 active; AID 540276; calls by dose curve; tested in HEK293 cells; further: potency means the concentration at half of the fitted maximal effect; on the % scale 0 is the no-effect control and ±100 the full control effect
LASV entry inh: Lassa virus entry inhibition; Lassa virus pseudotype entry inhibition, cell reporter; Potency, µM (highest dose often 37.9 µM), for the others: at the highest dose activity change, negative = inhibition, most hits filed as inhibitors; 1.2% of 300,000 active; calls by dose curve; tested in HEK293 cells; further: potency means the concentration at half of the fitted maximal effect; on the % scale 0 is the no-effect control and ±100 the full control effect; nearly all actives have a fitted effect of over 50% in size
Vaccinia Venus: vaccinia inhibition (Venus reporter); Vaccinia virus Venus reporter expression, fluorescence; Potency, µM (highest dose often 36.5 µM), for inactives: at the top dose activity change, negative = inhibition, hits mostly inhibitors; 0.46% of 330,000 active; AID 720580; calls by dose curve; tested in A549 cells; further: potency means the concentration at half of the fitted maximal effect; on the % scale 0 is the no-effect control and ±100 the full control effect; nearly all actives have a fitted effect of over 30% in size
Numbers without * were called inactive; i = inactive; ? = inconclusive; · = no result shown; [ ] = another dose, or the depositor's remark. This excerpt belongs to a sample that is enriched for hits.

SMILES | CHX counter | VACV mCherry inh | Shiga inhibitor | Marburg entry inh | LASV entry inh | Vaccinia Venus
NC(Cc1nc2ccccc2[nH]1)c1ccc(Cl)cc1 (centres undefined) | 45* | 0% | 81* | ? | ? | -7%
Cc1nn(-c2ccc(F)cc2)c(-n2cccc2)c1C(=O)N1CCN(c2ccccc2F)CC1 | · | -11% | · | · | 1%[46.1 µM] | -9%
Cc1csc(NC(=O)CCC(=O)c2cccs2)n1 | 19* | 8% | 141 | -3%[46.1 µM] | 2% | 7%
O=C(Nc1ccon1)Nc1ccc(F)cc1F | 10 | i | 52 | -1%[46.1 µM] | 1%[46.1 µM] | -11%
Cc1ccc(/C=C/C(=O)NCc2cccs2)c(C)c1 | 37* | -17% | 53* | ? | ? | -14%
CCOc1ccc2nc(N3CCOCC3)nc(C)c2c1 | 53* | · | 99* | ? | ? | -2%
CCc1ccc2c(c1)c(=O)c(S(=O)(=O)c1ccc(F)cc1)cn2CC(=O)Nc1ccccc1OC | · | -12% | · | ? | -7%[46.1 µM] | -5%
O=C(CCn1c(=O)c2ccccc2n(Cc2ccc(F)cc2Cl)c1=O)NCc1ccc2c(c1)OCO2 | · | -3% | · | -11%[46.1 µM] | -3%[46.1 µM] | -5%
CCOC(=O)c1c(C)oc2nc(C)nc(NCc3cccc(Cl)c3)c12 | · | -5% | · | · | 17%[46.1 µM] | -11%
CCOC(=O)C1(Cc2cccc(Cl)c2)CCCN(C(=O)c2cccc(C)n2)C1 (centres undefined) | 2 | -6% | -2 | 7.1µM* | ? | -13%
O=c1nc(N/N=C/c2ccccn2)cn[nH]1 | 46* | 4µM* | 125* | ? | 3.5µM* | ?
O=C(O)c1ccccc1-c1ccccc1C(=O)NCc1ccccc1F | -2 | -25% | · | ? | -3% | -22%
CC[C@@H](C)[C@H](NC(=O)OC(C)(C)C)c1nnc(S(=O)(=O)Cc2cc(C)ccc2C)o1 | 18* | · | 5 | ? | 10µM* | ?
Cc1c(Cl)cccc1Nc1nn2c(=O)c3ccc(C(=O)NCCC4=CCCCC4)cc3nc2s1 | · | -5% | · | · | -10%[46.1 µM] | -11%
COc1ccc(Cl)cc1C1CC(=O)Nc2cc3c(cc21)OCCO3 (centres undefined) | · | -13%[7.34 µM] | · | ? | -35%[46.1 µM] | -27%[7.34 µM]
CCOC(=O)Nc1ccc2nc(-c3cscn3)[nH]c2c1 | · | -2% | · | · | · | ?
CN1CCC(N(C)S(=O)(=O)c2ccc(NC(=O)COc3ccc(Br)cc3Cl)cc2)CC1 | · | i | · | 8.9µM* | 6.3µM* | -20%
O=C(O)C[C@H](C(=O)OCCOc1ccccc1)N1CCOCC1 | · | · | · | 0% | · | ·
CCOc1ccc(N2Nc3n[nH]c(N)c3N2)cc1 | 25* | 2µM* | 50* | 1% | ? | ?
O=C(OCc1nc2ccccc2c(=O)[nH]1)c1cccs1 | 19* | · | 44 | 8% | 10% | ·
Cc1c(Cl)cnc(NC(=O)CSc2nnc3ccccn23)c1Cl | 22* | · | 84* | 2% | ? | -17%
O=C(NCC1CCCO1)c1cccc(Oc2ccccc2)c1 (centres undefined) | 33* | -16% | 53* | ? | 26%[46.1 µM] | -6%
N/C(=N\OC(=O)c1cccc2ccccc12)c1ccncc1 | 45* | · | 67* | · | · | ·
COc1ccc(Oc2ncnc3c2oc2ccccc23)cc1 | · | -15% | · | · | -6%[46.1 µM] | -15%
CSc1nc(-c2ccccc2)c(-c2ccccc2)[nH]1 | -2 | · | -8 | -25% | -2% | ·
SMILES | CHX counter | VACV mCherry inh | Shiga inhibitor | Marburg entry inh | LASV entry inh | Vaccinia Venus
O=C(Nc1ccc(C(=O)Nc2ccc(C(=O)Nc3ccc(S(=O)(=O)O)c4cc(S(=O)(=O)O)cc(S(=O)(=O)O)c34)cc2)cc1)Nc1ccc(C(=O)Nc2ccc(C(=O)Nc3ccc(S(=O)(=O)O)c4cc(S(=O)(=O)O)cc(S(=O)(=O)O)c34)cc2)cc1 | · | -4% | · | · | · | -10%
COc1ccc(NC(=O)CNc2ccc(OC)c(S(=O)(=O)N3CCOCC3)c2)cc1 | · | -27% | · | · | · | -8%
O=C1NC(=O)[C@]2(Cc3ccccc3N3CCN(c4ccccc4)CC32)C(=O)N1c1ccccc1 (some centres undefined) | 25* | · | 76* | 1% | 2% | ·
Cc1ccc(C(=O)CCC(=O)O)cc1 | -4 | · | -12 | 1% | · | ·
c1ccc(-c2onc(-c3ccco3)c2-c2ccc3[nH]ccc3c2)cc1 | 34* | -1% | 42* | · | · | -22%
CN(C)c1ccc(C=Nc2ccc(N(C)C)cc2)cc1 | 36* | · | 78* | ? | ? | 20%
Fc1ccc(/C=N/Nc2nccnc2Cl)cc1 | 40* | · | 96* | · | · | ·
Nc1nc(-c2ccccc2)nn1C(=O)c1ccco1 | 8 | i | 19 | 0%[46.1 µM] | -6% | 0%
O=C(NNc1ccccc1[N+](=O)[O-])Nc1ccc(F)cc1F | 1 | -12% | 33 | 3%[46.1 µM] | 1% | -3%
O=C(/C=C/c1ccc(F)cc1)NC(=S)N1CCN(c2ccccn2)CC1 | 43* | -14% | 98* | ? | 10%[46.1 µM] | -7%
c1ccc(-c2nccc(-c3ccc4c(c3)OCO4)n2)cc1 | 55* | -17% | 70* | 1%[46.1 µM] | 4%[46.1 µM] | -18%
